NIH3T3 tox – Cytotoxic Profiling in NIH 3T3 Cell Line of Diverse Libraries Using Quantitative High-Throughput Screening | NIH 3T3 viability, CellTiter-Glo ATP luminescence, 48-72 h | Potency, µM (highest dose often 96.7 µM), usual class: inhibitors | 4.3% of 94,000 active | AID 1345082, 2018; further: nearly all actives have a fitted effect of over 55% in size
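Cytotoxicity is measured as loss of cellular ATP: NIH 3T3 cells (400/well) are exposed to compound for 48 or 72 hr at 37 °C, then CellTiter-Glo luminescence is imaged after 10 min at room temperature.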
HEK cytotox – Cytotoxic Profiling in HEK 293 Cell Line of Diverse Libraries Using Quantitative High-Throughput Screening; HEK 293 viability, ATP luminescence (CellTiter-Glo), 48-72 h; Potency, µM (doses to about 115 µM), hits mostly inhibitors; 6.6% of 94,000 active; AID 1345083, 2018; further: nearly all actives have a fitted effect of over 60% in size
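Read-out: CellTiter-Glo ATP luminescence. Cells: HEK 293, 250 cells/well. Exposure: 48 or 72 hr, 37 degree Celsius.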
FLuc inh – Firefly luciferase inhibition profiling of diverse chemical library using quantitative high-throughput screening; Luciferin 4-monooxygenase (Photinus pyralis), P08659; purified P. pyralis luciferase, luminescence, biochemical; Potency, µM (series often up to 115 µM), most hits filed as inhibitors; 2.5% of 76,000 active; AID 1347043, 2019; further: nearly all actives have a fitted effect of over 65% in size
Target sequence (P08659 whole entry, looked up): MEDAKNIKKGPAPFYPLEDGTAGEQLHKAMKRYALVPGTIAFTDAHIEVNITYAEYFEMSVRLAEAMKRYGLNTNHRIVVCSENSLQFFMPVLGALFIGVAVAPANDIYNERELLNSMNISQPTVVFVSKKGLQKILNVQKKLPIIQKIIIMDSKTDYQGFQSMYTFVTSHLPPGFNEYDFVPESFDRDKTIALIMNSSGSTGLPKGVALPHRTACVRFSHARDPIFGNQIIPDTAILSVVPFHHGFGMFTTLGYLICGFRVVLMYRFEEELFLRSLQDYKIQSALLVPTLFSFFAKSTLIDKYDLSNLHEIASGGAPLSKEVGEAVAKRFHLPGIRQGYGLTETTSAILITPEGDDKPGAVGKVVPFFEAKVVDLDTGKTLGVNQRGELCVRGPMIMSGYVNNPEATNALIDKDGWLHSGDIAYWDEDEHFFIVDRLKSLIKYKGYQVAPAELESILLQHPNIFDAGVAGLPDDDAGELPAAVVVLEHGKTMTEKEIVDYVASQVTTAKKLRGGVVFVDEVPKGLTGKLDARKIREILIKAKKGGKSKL
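FLuc 10nM, D-luciferin 10uM, ATP 10uM, Mg acetate 10mM, Tris acetate pH 7.5, Tween/BSA; cpd qHTS; enzyme added last; CCD luminescence.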
NPR1 antag – Natriuretic polypeptide receptor (hNpr1) antagonism - Primary qHTS; Potency, µM (highest dose often 46.3 µM), most hits filed as inhibitors; 1.6% of 76,000 active; HEK293 hNpr1 GloSensor cGMP, ANP-stimulated luminescence; calls by dose curve; further: nearly all actives have a fitted effect of over 60% in size
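HEK293 cells stably expressing human Npr1 and cGMP GloSensor pGS-40F, loaded 2 h with 2% GloSensor reagent, given compound 30 min at room temperature. Luminescence read before and 20 min after 0.1 nM hNppA.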
Hits are given with their value; – = inactive; ? = inconclusive; · = no result given; ! = a repeat was not active. Shown are actives, neighbours in structure and some others; about 11% of the full set was active somewhere. Unless noted, the call rests on the fitted dose curve; in most records, active means well fitted curve in the direction sought with a large enough effect; inconclusive means small, poorly fitted or top-dose-only effect, or another doubt; inactive means no such curve, though single readings can be large; an effect the other way counts as inactive or inconclusive.

SMILES	NIH3T3 tox	HEK cytotox	FLuc inh	NPR1 antag
CC(C)(C)C(=O)NC1CCN(Cc2cccc(-c3ccc(F)c(F)c3)c2)CC1	–	–	·	·
C#CCNC(=O)C1CCCN1c1nccc(Nc2ccccc2F)n1 (stereo unspecified)	?	–	·	·
Cc1nnc2ccc(N3CCC(N[S+](=O)([O-])c4ccccc4)CC3)nn12	32µM	45µM	·	·
Cc1ccc(C(=O)N2CCC(c3n[nH]c(=O)n3-c3ccc(C)cc3)CC2)cc1	?	–	–	–
Cc1cc(C)cc(-c2ccc(CN)cc2)c1	?	28µM	·	·
Cc1nc2cnccn2c1C(=O)NC1CCCCC1	–	–	·	·
COc1ccc(CN2Cc3[nH]cnc3C[C@H]2C(=O)NCc2ccco2)cc1	–	?	–	–
Cc1ncsc1CN1CCC2(CC1)CC(CC(=O)NC1CC1)CCO2 (stereo unspecified)	–	–	–	–
O=C(C1CC1)N1CCCC(C(=O)N2CCCC2c2nc3ccncc3[nH]2)C1 (stereo unspecified)	–	–	·	·
O=C(C1CCCN1c1nccc(Nc2ccccc2F)n1)N1CCN(c2ncccn2)CC1 (stereo unspecified)	–	–	·	·
Cc1nnc2ccc(N3CCN(S(=O)(=O)c4ccccc4)CC3)nn12	?	–	·	·
COc1cccc(CN(C)C(C)c2cccs2)c1 (stereo unspecified)	–	–	–	–
COC(=O)[C@@H]1Cc2c([nH]c3ccccc23)[C@H]2C[C@@H](NCc3cccnc3)C[C@@H](c3ccc(C(F)(F)F)cc3)N21	28µM	?	–	–
CCN1C(=O)C2CC3(CCN(Cc4cccc(OC(F)(F)F)c4)CC3)CN2C1=O (stereo unspecified)	?	40µM	–	–
COc1cccc(CN2CCCCC23Cc2ccccc2CNC3=O)c1 (stereo unspecified)	–	?	·	·
Cc1ccc(C(=O)NCCn2ccn3nc(-c4ccc(C)cc4C)cc3c2=O)cc1	–	–	?	–
O=C(NCc1ccccc1)c1ccccc1OC1CN(Cc2ccncc2)C1	?	39.8µM	–	–
CCc1ccccc1NC(=O)C1CN(S(=O)(=O)c2cccnc2)CC12CCCCC2 (stereo unspecified)	–	?	–	–
O=C(O)Cn1ccc2cc(OCCc3cccc(-c4ccc(Cl)cc4)c3)cnc21	?	?	–	–
COc1ccccc1-c1cc2c(nc1-c1ccccc1)nc(C(=O)NC1CCN(C)CC1)n2C	20µM	35µM	–	–
Cc1ccc2nc(C3CCCN(Cc4ccccc4)C3)[nH]c(=O)c2c1 (stereo unspecified)	?	63µM!	–	–
O=C(NC1CCN(c2nccc(Nc3ccccc3Cl)n2)CC1)C1CCCC1	28.2µM	?	·	·
O=C(NCc1ccc(Cl)cc1)c1ccc2nnc(-c3cccc(C(F)(F)F)c3)n2c1	?	14.1µM	·	·
O=C(C1CCCN1[S+](=O)([O-])c1cccc(C(F)(F)F)c1)N1CCC(c2ccccc2)CC1 (stereo unspecified)	35.5µM	25.1µM	·	·
COc1ccccc1N1CCCc2ncc(C(=O)N3CCCC[C@@H]3Cc3ccccc3)cc21	?	?	–	–
SMILES	NIH3T3 tox	HEK cytotox	FLuc inh	NPR1 antag
O=C(C1CC1)N1CCC(C(=O)N2CCC(c3ccccc3)CC2)CC1	?	–	·	·
O=C(NC1CCCN(c2cc(-c3ccc(F)cc3)[nH]n2)C1)c1ccccc1 (stereo unspecified)	?	?	?	–
COc1ccc(-c2cc(-c3cccc(OC)c3OC)cn3cncc23)cc1	?	89µM	?	–
CC(C)c1nc2c(c(-c3ccc(O)cc3)n1)CCN(Cc1ccccc1C(F)(F)F)CC2	28µM	35µM	–	?
COCC1CN(C2CCC2)CC12CCN(C(=O)c1ccc(OC)c(F)c1)CC2 (stereo unspecified)	–	?	–	–
COC(=O)[C@@H]1Cc2ncn(Cc3ccccc3)c2CN1S(=O)(=O)c1cccc(C(F)(F)F)c1	?	?	–	–
Cc1ccccc1C(=O)N1CCC(N2C(=O)c3c(c(C)nn3-c3ccccc3)C2C(C)C)CC1 (stereo unspecified)	?	39.8µM	·	·
Cc1cc(C)c(C#N)c(-c2ccc(C(C)N3CCOCC3)cc2)n1 (stereo unspecified)	?	?	–	?
O[C@H]1CC[C@@H](Cc2cc(-c3ccc(F)cc3)on2)O[C@@H]1CNCc1cccnc1	–	–	–	–
CN(C)c1ccc(C(=O)N[C@H]2CO[C@H]3[C@@H]2OC[C@@H]3Nc2nccc(-c3cccs3)n2)cc1	?	45µM	?	–
Cc1nn(-c2ccccc2)c2c1C(C1CC1)N(C1CCN(C(=O)Cc3ccc(F)cc3)C1)C2=O (stereo unspecified)	?	35µM	·	·
COc1ccc(CN2Cc3cc(NC(=O)c4ccc5c(c4)OCO5)ccc3OC(C)C2=O)cc1 (stereo unspecified)	?	22.4µM	–	–
O=C(Nc1cccnc1)[C@@H]1C[C@H](c2ccc(F)cc2)N(Cc2ccccc2Cl)C1	45µM	40µM	–	–
COc1ccc(Nc2ccnc(N3CCN(C(=O)C4CCCC4)CC3)n2)cc1	?	28µM	·	·
COc1ccc(S(=O)(=O)N2CC(=O)N(CC3CC3)C3(CCCCC3)C2)cc1	35.5µM	?	·	·
Cc1ccc(-c2ccccc2CN)cc1Cl	35.5µM	35.5µM	·	·
O=C(NC1CCN(Cc2cccc(-c3ccc(F)c(F)c3)c2)CC1)c1ccc(Cl)cc1	–	–	·	·
O=C(C1CC1)N1CCC(c2nn(-c3ccccn3)c(=O)[nH]2)CC1	–	–	·	·
Cc1noc2c(-c3cccnc3NC3CCN(C)CC3)cc(-c3ccc(Cl)cc3)nc12	22.4µM	89.1µM	–	–
CCC(=O)N1CCN(c2nc3c(s2)CC(C(=O)N2CCN(CC)CC2)CC3)CC1 (stereo unspecified)	–	–	–	–
Cc1nn(-c2ccccc2)c2c1C(C(C)C)N(C1CCCN(C(=O)Cc3ccc(F)cc3)C1)C2=O (stereo unspecified)	?	25µM	·	·
Cc1cc(-c2nc(-c3c(C)noc3C)cc3c2cc(C)n3CCN(C)C)ccn1	?	?	–	–
OCC1(Cc2ccccc2)CCCN(Cc2cnn(-c3cccc(Cl)c3)c2)C1 (stereo unspecified)	79µM	79µM	–	–
COCCN1Cc2ccc(NCc3ccccc3)nc2C(C)(C(=O)Nc2ccccc2)C1 (stereo unspecified)	?	50µM	–	–
COc1ccc(-c2cccc(C(=O)N3CCOCC3)c2)nn1	–	–	·	·

Bioassay records from PubChem.
